Compound activity as filed in PubChem BioAssay.
This is a sample that favours compounds with a hit; in the whole collection about 19% have one here.
TDP1 block = TDP1 (human) enzyme inhibition. Q9NUW8. recombinant TDP1, AlphaScreen DNA substrate cleavage. Potency, µM (series often up to 130 µM), inactives show top-dose activity change, negative = inhibition, actives largely listed as inhibitors. hit rate 0.28% among 350,000. AID 485290; also: nearly all actives have a fitted effect of over 40% in size
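Here, a 5' biotin and 3' phosphotyrosine-FITC DNA oligonucleotide reports Tdp1 activity: intact substrate bridges AlphaScreen beads, while cleavage leaves a 3' phosphate and drops signal. All incubations at room temperature.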
Gal4-VP16 FLuc = inhibits Gal4-VP16 luciferase reporter, ROR gamma counter-screen; Drosophila S2 Gal4-VP16 UAS-luciferase, luminescence, 20 h; Potency, µM (titrated, usually from 53.6 µM), for the others: top-dose activity, negative = inhibition, most hits filed as inhibitors; hit rate 3.5% among 310,000;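 also: Gal4-VP16 expression switched on by copper sulfate through the metallothionein promoter; nearly all actives have a fitted effect of over 50% in size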
TDP1 cell noCPT = qHTS for Inhibitors of human tyrosyl-DNA phosphodiesterase 1 (TDP1): qHTS in cells in absence of CPT | DT40 Tdp1-/- hTDP1 cells, no CPT, ATP luminescence, 48 h | Potency, µM (titrated, usually from 46.2 µM), without a hit: at the top dose activity change, negative = growth inhibition, hits mostly inhibitors | hit rate 15% among 420,000; also: nearly all actives have a fitted effect of over 55% in size
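DT40 Tdp1-/-;hTDP1 cells, no CPT (DMSO vehicle only), 400 cells/well; compounds pin-transferred; ≥48 hr, 37 °C; CellTiter-Glo 30 min RT dark, luminescence read.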
TDP1 cell CPT = DT40-hTDP1 cell growth loss with CPT | chicken DT40 Tdp1-/-;hTDP1 cells + 20 nM CPT, ATP luminescence, 48 h | Potency, µM (titrated, usually from 46.2 µM), without a hit: top-dose activity change, negative = growth inhibition, usual class: inhibitors | hit rate 12% among 420,000 | AID 686979; also: nearly all actives have a fitted effect of over 55% in size
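Chicken DT40 Tdp1-/- cells complemented with human TDP1, 400 cells/well, exposed to compounds plus 20 nM camptothecin for at least 48 h at 37 C; viability read as ATP content by CellTiter-Glo luminescence.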
RORgamma inh = blocks mouse ROR gamma transcriptional activity. P51450. Drosophila S2 Gal4-RORgamma UAS-luciferase reporter, 20 h. Potency, µM (highest dose often 53.6 µM), inactives show at the highest dose activity change, negative = inhibition, hits mostly inhibitors. hit rate 5.4% among 310,000. AID 2551; also: nearly all actives have a fitted effect of over 60% in size
Target sequence (P51450 whole entry, looked up, the tested form may be a part): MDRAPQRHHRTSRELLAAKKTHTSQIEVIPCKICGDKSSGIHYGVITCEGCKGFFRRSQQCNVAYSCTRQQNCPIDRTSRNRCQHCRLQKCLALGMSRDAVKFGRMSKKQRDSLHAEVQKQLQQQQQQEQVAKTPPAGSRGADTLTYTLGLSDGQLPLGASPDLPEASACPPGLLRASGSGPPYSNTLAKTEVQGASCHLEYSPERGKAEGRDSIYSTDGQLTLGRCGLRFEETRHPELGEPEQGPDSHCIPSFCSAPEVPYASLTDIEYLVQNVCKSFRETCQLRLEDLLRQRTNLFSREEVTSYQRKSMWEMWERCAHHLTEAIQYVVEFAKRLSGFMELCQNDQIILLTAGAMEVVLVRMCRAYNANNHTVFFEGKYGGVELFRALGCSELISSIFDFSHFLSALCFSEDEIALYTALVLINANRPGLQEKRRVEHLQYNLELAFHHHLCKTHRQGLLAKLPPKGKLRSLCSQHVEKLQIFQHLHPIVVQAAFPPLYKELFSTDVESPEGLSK
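Drosophila S2 cells stably expressing Gal4-DBD/mouse RORγ fusion under metallothionein promoter plus UAS-luciferase; compound 1 h, then 700 uM CuSO4 induction for 20 h at ambient temperature; inhibition read as reduced luminescence.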
Starred values were filed as active, the others as inactive; ? = inconclusive; . = no result given; [ ] = another dose, or the depositor's remark. Calls follow the shape of the dose curve; as a rule, active = well fitted curve in the direction sought with a large enough effect; inconclusive = small, poorly fitted or top-dose-only effect, or another doubt; inactive = no such curve, though single readings can be large; an effect the other way counts as inactive or inconclusive. % is scaled to controls: 0 for no effect and ±100 for the full control effect; potency is read from the fitted curve at half-maximal effect.

SMILES	TDP1 block	Gal4-VP16 FLuc	TDP1 cell noCPT	TDP1 cell CPT	RORgamma inh
CCc1cc2c(=O)c(-c3nc4ccccc4n3C)c(C)oc2c(CN2CCOCC2)c1O	5%	-11%	9.2µM*	8.2µM*	11%
Clc1cccc(CNc2nc(-c3cccnc3)nc3ccccc23)c1	3%	-3%	?	?	-6%
CCc1ccc(-n2c(=O)c3c4c(sc3n(CC(=O)NCCCOC)c2=O)CCCC4)cc1	5%	.	?	?	.
O=C(NC1CC1)[C@@H]1C[C@@H](Sc2nc3ccccc3[nH]2)CN1CC1CCCCC1	.	.	?	-3%[9.04 µM]	.
COC(=O)CNC(=O)C(NC(=O)OCc1ccccc1)C(C)C (stereo not drawn)	1%	8%	3%	11%	2%
CCCC(C)NC(=O)Cc1ccccc1 (stereo not drawn)	-3%	0%	-10%	-4%	2%
CCCc1c(C)nc2c(OC)cccc2c1SCC(=O)O	-2%	-4%	-13%	3%	-21%
COc1cc(NC(=O)c2ccc(-c3ccc(Br)cc3)o2)ccc1NC(=O)C(C)C	0%	-21%	18µM*	15µM*	9%
Cc1nn(Cc2ccc(Cl)cc2Cl)c(C)c1NC(=O)CCl	2%	?	13µM*	15µM*	?
O=C(COc1coc(CN2CCN(c3ccc(F)cc3)CC2)cc1=O)NC1CCCCC1	.	.	7.3µM*	?	.
O=C(Cc1cccs1)Nc1ccc(F)c(F)c1	.	4%	-5%	-11%	10%
Cc1cccn2c(=O)c3cc(C(=O)NC4CCCC4)c(=N)n(CC4CCCO4)c3nc12 (stereo not drawn)	4%	-5%	?	-20%	13%
CCc1cc(=O)n2[nH]c(-c3ccccc3)c(-c3ccccc3)c2n1	.	-21%	21µM*	?	?
COc1ccc(NS(=O)(=O)c2ccc(C)c(C(=O)N3CC(C)OC(C)C3)c2)cc1 (stereo not drawn)	-10%[0.505 µM]	.	-28%	?	.
CCOc1cc2[nH]c(=O)n(CCC(=O)N3CCN(c4ccccc4)CC3)c(=O)c2cc1OCC	4%	.	-28%	-25%	.
COC(=O)Cn1cnc(C(=O)Nc2ccc(C)c(C)c2)n1	0%[56.1 µM]	.	-13%	0%	.
Cc1ccc(NC(=S)Nc2ccc(Br)cc2)cc1	0%	?	?	-22%	7.9µM*
COCC(=O)N1CCCN(c2nc3c(C)cccc3cc2C#N)CC1	0%	2%	?	?	-30%
Cc1nc(NN)c2c3c(sc2n1)COC(C)(C)C3	.	-21%	-20%	-4%	13µM*
COC(=O)c1cc(Br)c(=O)n(CCN(C(C)C)C(C)C)c1	2%	-3%	-3%	-26%	-40%
COc1cccc(CN(C(=O)Cc2c[nH]c3ccccc23)C(C(=O)NC2CCCCC2)c2cccs2)c1 (stereo not drawn)	-5%	0%	-1%	-6%	11%
CC(C)CNC(=O)C1(C)CCCN1C(=O)c1ccc2ccccc2n1 (stereo not drawn)	.	.	-5%	4%	.
O=c1oc2ccccc2c(Nc2ccc(F)cc2)c1[N+](=O)[O-]	4%	-3%	?	?	17%
COc1ccccc1NC(=S)N1CCN(c2nc(-c3ccccc3)cs2)CC1	6%	?	16µM*	18µM*	14µM*
CC1(C)CC(=O)C(C=NCc2ccccn2)=C(O)C1	2%	16µM*	-2%	-1%	7.1µM*
SMILES	TDP1 block	Gal4-VP16 FLuc	TDP1 cell noCPT	TDP1 cell CPT	RORgamma inh
CN1C(=O)C(N=Nc2ccccc2C(=O)O)N(C)C1=S (stereo not drawn)	5%	3%	?	-13%	0%
Cc1ccc(Cn2c(=N)n(CC(=O)c3ccccc3)c3ccccc32)cc1	?	14µM*	3.7µM*	7.3µM*	13µM*
CC(C)c1nnc(NC(=O)c2ccc(S(=O)(=O)N3CCOCC3)cc2)s1	-11%	9%	16%	12%	15%
Cc1nn(-c2ccccc2)c(Cl)c1/C=N/Nc1nc2ccccc2[nH]1	8%	?	-28%	?	?
CCOC(=O)c1cc(-c2ccccc2)n(CCC(=O)NCCc2ccc(C)cc2)c1C	6%	.	8.2µM*	15µM*	.
O=[N+]([O-])c1ccc(SCCc2ccncc2)cc1	10%	-4%	21µM*	?	-6%
O=C(Cc1c[nH]c2ccccc12)OCC(=O)c1ccccc1	0%	0%	-18%	-25%	10%
CCCCCCCCCCCCCCCC[N+](C)(C)CCl	.	.	2.3µM*	1.8µM*	.
Cn1cc(C(=O)N/N=C/c2ccc3c(c2)OCO3)c2ccccc21	7%	10%	5.2µM*	7.3µM*	-14%
CCc1nonc1NC(=O)c1oc2cc(C)c(Cl)cc2c1C	2%	9%	9.2µM*	?	-2%
COc1cccc(C(=O)N(Cc2ccccc2)Cc2cc3cc4c(cc3[nH]c2=O)OCCO4)c1	-1%	-14%	21µM*	13µM*	?
Cc1noc(C)c1NC(=O)N(C)C[C@H]1OCCCC[C@@H](C)Oc2ccc(NC(=O)c3ccccc3)cc2C(=O)N([C@H](C)CO)C[C@@H]1C	.	.	-19%	?	.
Cc1cccc(Cn2c(SCc3ccc(C(=O)NCCc4ccccc4)cc3)nc3ccncc32)c1	10%	.	13µM*	?	.
COc1ccc(-c2nn(-c3ccc(C)c(Cl)c3)c3c2cnc2cc(OC)c(OC)cc23)cc1	4%	.	5%	4%	.
COc1ccc(N2CCCn3c2nc2c3c(=O)n(CCc3ccccc3)c(=O)n2C)cc1	2%	-10%	15µM*	?	-19%
CC1Cc2ccccc2C[N+]1(C)CC(=O)c1ccc(I)cc1 (stereo not drawn)	.	.	14µM*	10µM*	.
CCOc1ccc2[nH]c(=O)c(CN(CCCN3CCOCC3)Cc3nnnn3Cc3ccc(OC)cc3)cc2c1	0%	-2%	21µM*	?	6%
CN(C)CCCNCC(=O)c1c(-c2ccccc2)n(C)c2ccccc12	.	-8%	18µM*	29µM*	-4%
O=C(OCC(=O)c1ccc(Cl)s1)c1cnccn1	2%	3%	1%	-4%	5%
COc1cc(NC(=O)c2cc(-c3ccccc3Cl)on2)cc(OC)c1OC	.	-2%	2.9µM*	2.9µM*	27%
Cc1nc(NCc2ccccc2)c2nc(-c3ccccc3)n(CC3CCN(C)CC3)c2n1	7%	-8%	.	.	-4%
COc1ccccc1Nc1cc(C(=O)NCCCN(C)c2ccccc2)c2ccccc2n1	1%	.	?	?	.
COc1ccc(C2C(C(=O)NCc3cccnc3)c3cc(OC)c(OC)cc3C(=O)N2C)cc1 (stereo not drawn)	2%	-1%	-8%	-18%	-15%
COc1cc(/C=C(/C#N)C(=O)Nc2ccc(C)cc2)ccc1Oc1nc(Cl)ncc1F	5%	?	16µM*	23µM*	-14%
